# Compound activity: PubChem, several laboratories
# LYP act: LYP (human) phosphatase activation. Q9Y2R2. recombinant LYP, DiFMUP fluorescence; 0 = plate median, 100 = signal doubled. activation, % at 2 µM. 0.11% of 96,000 active;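 active = activation at 2 µM above a set limit, the mean plus 5 SD, cut at about 37% in these data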
# PTPN22 inh 2: inhibitors of human LYP (PTPN22) phosphatase. Q9Y2R2. recombinant LYP catalytic domain, DiFMUP fluorescence. inhibition, % at 2 µM. 0.21% of 96,000 active;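 active = inhibition at 2 µM at or above a set limit, the screen mean plus 3 SD, cut at about 24% in these data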;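 also: 0% = DMSO with enzyme and 100% = enzyme fully blocked by orthovanadate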
# sEH act: activators of human soluble epoxide hydrolase. P34913. purified human sEH enzymatic activity, activator screen. activation, % at 2 µM. 0.04% of 91,000 active; in the data active = activation above about 37%
# Target sequence (P34913 whole entry, looked up): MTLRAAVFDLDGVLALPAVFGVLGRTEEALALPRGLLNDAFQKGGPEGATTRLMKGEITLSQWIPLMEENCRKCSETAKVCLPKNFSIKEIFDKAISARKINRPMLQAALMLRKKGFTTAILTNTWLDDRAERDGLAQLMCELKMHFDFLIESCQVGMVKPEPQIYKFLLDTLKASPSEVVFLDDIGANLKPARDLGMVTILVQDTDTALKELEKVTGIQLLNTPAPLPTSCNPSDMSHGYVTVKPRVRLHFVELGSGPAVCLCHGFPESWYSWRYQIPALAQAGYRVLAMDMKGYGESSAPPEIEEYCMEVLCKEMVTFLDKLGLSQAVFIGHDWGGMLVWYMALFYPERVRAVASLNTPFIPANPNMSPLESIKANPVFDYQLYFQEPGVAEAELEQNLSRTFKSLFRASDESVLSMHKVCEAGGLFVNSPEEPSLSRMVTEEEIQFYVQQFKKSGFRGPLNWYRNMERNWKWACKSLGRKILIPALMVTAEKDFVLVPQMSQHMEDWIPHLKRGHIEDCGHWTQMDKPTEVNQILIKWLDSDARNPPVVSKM
# sEH inh: soluble epoxide hydrolase (human) inhibition. 0.34% of 91,000 active. recombinant human sEH enzymatic activity assay. P34913. inhibition, % at 2 µM; in the data active = inhibition above about 80%
# Measles CPE: protection of cells from measles virus. 1.5% of 140,000 active. Measles virus-infected cells, CPE protection, absorbance. protection (pct of control), % at 4 µM; in the data active = protection mostly above about 24%, no sharp cut-off; inactive = mostly below about 26%
# * hit, by the source's call; x = not tested or not shown. A selection: hits, their analogues and other compounds. The true share with any hit is near 1.7%.
SMILES,LYP act,PTPN22 inh 2,sEH act,sEH inh,Measles CPE
CSc1nc2ccc(NS(=O)(=O)c3cccc(Cl)c3Cl)cc2s1,x,x,x,x,2
Cc1cccc(-c2noc(CN(C(=O)c3ccc(Br)o3)C(C)C)n2)c1,-8,4,-11,14,19
CC(=O)CSc1nc(C(F)(F)F)cc(=O)n1-c1ccccc1,x,x,x,x,2
O=c1c2c3c(sc2nc2n1CCCC2)CCC3,1,-1,6,-6,36*
O=C(Nc1cccc(C(=O)N2CCOCC2)c1)c1cncc(Br)c1,11,-12,10,-7,38*
CCCC(=O)N(Cc1cc2ccccc2[nH]c1=O)c1ccccc1OC,4,-3,4,-1,38*
COC(=O)c1c(-c2ccc(C)cc2)csc1NC(=O)C1CC=CCC1C(=O)O (stereo unspecified),x,x,x,x,47*
Cc1ccc(-n2c(C)cc(/C=N/NC(=O)c3ccc(CN4CCOCC4)cc3)c2C)cc1,-3,9,7,-8,71*
CCc1cccc(CC)c1NC(=O)Cn1c(-c2ccccc2Cl)nc2ccccc21,x,x,x,x,1
COc1ccc(C)cc1NCC(=O)Nc1ccc(C(C)(C)C)cc1,x,x,x,x,28
N#Cc1c2c(c(-c3ccco3)[nH]c1=O)CCCC2,-7,6,-3,3,46*
CSc1nc(-c2ccc(Cl)cc2)nn1C(=O)c1ccco1,-6,8,-9,11,52*
COc1ccccc1-c1nnc(SCC(=O)NC2CCS(=O)(=O)C2)n1CCc1ccccc1 (stereo unspecified),x,x,x,x,59*
CCC1Oc2ccc(C)cc2N(CC(=O)N2CCN(c3ccc(F)cc3)CC2)C1=O (stereo unspecified),0,-3,-1,0,28*
O=C(O)c1nc(N2CCOCC2)nc(N2CCOCC2)n1,-6,7,-4,9,4
Cc1nc2ccccc2nc(C)c1=NO,1,3,3,-4,-2
Cc1ccc(NC(=O)NCCCc2ccccc2)cc1,-2,4,-83,83*,4
CCOC(=O)c1[nH]c2ccc(OC)cc2c1NC(=S)N1CCN(c2ccccc2)CC1,x,x,x,x,31*
NC(=O)c1cc2ccc(O)cc2oc1=Nc1ccccc1,x,x,x,x,30*
CC(C)OCCCNC(=S)Nc1ccc(S(N)(=O)=O)cc1,x,x,x,x,3
c1ccc(-c2ccc(C3=Nn4c(nnc4-c4cc(-c5ccccc5)n[nH]4)SC3)cc2)cc1,-40,42*,-6,7,10
Cc1cc(C)cc(N2C(=O)C3CC=CCC3C2=O)c1 (stereo unspecified),-14,12,-3,1,44*
CC1CCN(c2nc(Cl)nc(Nc3ccc([N+](=O)[O-])cc3)n2)CC1,x,x,x,x,8
Cc1cc(Nc2cccc(Cl)c2)n2ncnc2n1,x,x,x,x,29*
CCN(CC)c1ccc(C=C2C(=O)OC3(CCCC3)OC2=O)cc1,x,x,x,x,40*
SMILES,LYP act,PTPN22 inh 2,sEH act,sEH inh,Measles CPE
NS(=O)(=O)c1ccc(CNC(=O)/C=C/c2c(Cl)cccc2Cl)cc1,6,-1,-92,92*,2
Cc1noc(C)c1S(=O)(=O)NCCN1CCN(c2ccccc2)CC1,-8,9,3,-5,7
CCSc1nc2c(c(=O)n1CC)SC(C)C2 (stereo unspecified),x,x,x,x,3
S=c1[nH]ncn1/N=C/c1ccccc1,11,-12,-10,9,10
Cc1c(C(=O)N2CCCC2)oc2c1-c1[nH]ncc1CC2,x,x,x,x,31*
O=C(NC1CCCC1)C(c1ccccn1)N(C(=O)c1csnn1)C1CC1 (stereo unspecified),4,-3,15,-13,86*
CC(C)(C)c1nnc(SCC(=O)c2ccccc2)n(N)c1=O,x,x,x,x,5
COc1ccc(NS(=O)(=O)c2ccc3oc(Nc4ccc5c(c4)OCCO5)nc3c2)cc1,2,-2,-6,10,93*
O=C1C2C3C=CC([C@@H]2C(=O)N1Cc1cccnc1)C31CC1 (stereo partly specified),10,-7,-8,11,45*
COCCNC(=O)c1ccc2c(c1)NC(=O)CS2,-4,2,-5,2,26
Cc1nn(Cc2ccccc2Cl)c(C)c1NC(=O)CSc1n[nH]c(C)c1[N+](=O)[O-],x,x,x,x,5
COC(=O)c1ccc(=O)n(Cc2ccco2)c1,x,x,x,x,20
O=C(CSc1ncccn1)N/N=C/c1cccc([N+](=O)[O-])c1,x,x,x,x,3
Cc1oc(-c2ccccc2Cl)nc1CSCC(=O)NC1CCCC1,0,0,8,-11,9
N/C(Cc1ccccc1)=N\OC(=O)c1cccc2ccccc12,x,x,x,x,8
O=C(NC(Cc1ccccc1)C(=O)Oc1ccc2c(C(F)(F)F)cc(=O)oc2c1)OCc1ccccc1 (stereo unspecified),x,x,x,x,4
CCC(NC(=O)/C(=C\c1ccc2c(c1)OCO2)NC(C)=O)C(=O)O (stereo unspecified),x,x,x,x,28
O=C1/C(=C\c2ccco2)SC(=S)N1c1ccc(O)cc1,x,x,x,x,39*
COc1cc(/C=C/C(=O)NC(C)(C)C)ccc1OCc1ccccc1,x,x,x,x,27*
CCC1(C)CC(c2nc(-c3ccc(OC)cc3)cs2)CCS1 (stereo unspecified),x,x,x,x,4
CC1CCc2c(sc(NC(=O)c3ccc(Cn4cc([N+](=O)[O-])cn4)o3)c2C#N)C1 (stereo unspecified),-22,25*,-11,10,3
CCc1ccccc1Nc1nc(N)nc(CSCC(=O)Nc2ccc(C)c(C)c2)n1,x,x,x,x,3
CC(NC(=O)/C=C/c1cnc2ccccc2n1)C12CC3CC(CC(C3)C1)C2 (stereo unspecified),x,x,x,x,7
CCC(C(=O)NC(C)(C)C)N(C(=O)Cn1nnc(-c2cccs2)n1)c1cnc2ccccc2c1 (stereo unspecified),5,-5,-5,5,80*
Nc1cc(N)nc(SCC(=O)NCC2CCCO2)n1 (stereo unspecified),8,-4,3,-3,31*
SMILES,LYP act,PTPN22 inh 2,sEH act,sEH inh,Measles CPE
O=C(NO)c1ccccc1O,x,x,x,x,11
C=CCNC(=O)/C(C#N)=C/c1cn(-c2ccccc2)nc1-c1cccs1,x,x,x,x,33
CCC(=O)Nc1ccc(/C(C)=N\NS(=O)(=O)c2ccc(C)cc2)cc1,-5,7,2,-1,10
COc1cc(C(Nc2ccccn2)c2ccc3ccc(C)nc3c2O)cc(OC)c1O (stereo unspecified),4,-6,x,x,41*
CC1CCCCN1C(=O)c1cc(-c2ccc(Cl)c(Cl)c2)on1 (stereo unspecified),-6,4,-11,13,46*
CC(C)C(=O)Nc1ccc(NC(=O)c2ccco2)cn1,x,x,x,x,55*
CN1CCN(C(=O)c2ccccc2NC(=O)C(C)(C)C)CC1,12,-12,5,0,9
CCOC(=O)c1cc2cc(OC)ccc2nc1C,-16,18,12,-11,17
Cc1ccc(S(=O)(=O)Cc2ccc(C(=O)OCc3ccccc3)cc2)cc1,-10,12,9,-9,18*
